“And” between values parts separate entries of the source, which are not always exact repeats. Identical values can stand only once. Inconclusive results are not listed. A call without a number means that no potency is given here. Where a structure was tested more than once in an assay, its records may differ in their call. The source made the active and inactive calls. Calls follow the shape of the dose curve; as a rule, active = well fitted curve in the direction sought with a large enough effect in the repeat runs; inconclusive = weak or mixed curves; inactive = no such curve, though single readings can be large; an effect the other way counts as inactive or inconclusive.
Assays:
[1] = Human pregnane X receptor (PXR) small molecule agonists, qHTS cell viability counter screen (AID 1346977); also: nearly all actives have a fitted effect of over 50% in size; also: potency is read from the fitted curve at half-maximal effect
Method in brief: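 Tox21 qHTS format; PXR-Luc HepG2, 2,000/well, charcoal-stripped FBS 5%. Cpd exposure 24hr. Read: CellTiter-Fluor fluorescence, multiplexed with luciferase.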

[2] = Caspase-3/7 induction in HepG2 cells by small molecules, qHTS assay (AID 1346978); also: nearly all actives have a fitted effect of over 15% in size
Method in brief: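 Wild-type HepG2 cells, 2,000/well, settled 5 hr at 37 C and 5% CO2, then compound-treated for 17 hr; caspase-3/7 activity read by luminescent Caspase-Glo 3/7 after 30 min at room temperature.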

[3] = Caspase-3/7 induction in HepG2 cells by small molecules, qHTS cell viability counter screen (AID 1346981); also: nearly all actives have a fitted effect of over 30% in size; also: potency is read from the fitted curve at half-maximal effect
Method in brief: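 Wild-type HepG2 cells (2,000/well) were allowed to settle for 5 hr at 37 C, 5% CO2, then dosed with compounds in DMSO by pin transfer. After 16 hr at 37 C, CellTiter-Fluor was added and fluorescence read 1 hr later.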

[4] = biological target: Nuclear receptor subfamily 1 group I member 2 (Homo sapiens) (UniProt O75469); experiment: Human pregnane X receptor (PXR) small molecule agonists, qHTS assay (AID 1346982); also: nearly all actives have a fitted effect of over 35% in size; also: potency is read from the fitted curve at half-maximal effect
Chain of Nuclear receptor subfamily 1 group I member 2 (Homo sapiens) (O75469 whole entry, looked up): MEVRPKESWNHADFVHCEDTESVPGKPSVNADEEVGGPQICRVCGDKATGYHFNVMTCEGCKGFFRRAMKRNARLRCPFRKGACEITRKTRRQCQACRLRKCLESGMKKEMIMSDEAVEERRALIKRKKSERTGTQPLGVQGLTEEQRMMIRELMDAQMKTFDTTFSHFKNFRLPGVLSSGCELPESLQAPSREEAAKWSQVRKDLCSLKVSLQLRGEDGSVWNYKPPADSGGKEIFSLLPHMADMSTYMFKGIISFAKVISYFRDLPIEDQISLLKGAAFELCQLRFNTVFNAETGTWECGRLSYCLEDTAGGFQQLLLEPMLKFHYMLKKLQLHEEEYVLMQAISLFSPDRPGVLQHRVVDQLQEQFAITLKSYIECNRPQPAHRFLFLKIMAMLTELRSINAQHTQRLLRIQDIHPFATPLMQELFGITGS
Method in brief: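 PXR-Luc HepG2 cells (CYP3A4 promoter-driven luciferase) were seeded in medium with 5% charcoal-stripped FBS, left 5 hr at 37 C, then exposed to compounds in DMSO for 24 hr. Luminescence was read after ONE-Glo addition.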

[5] = biological target: Cytochrome P450 2C19 (Homo sapiens) (UniProt P33261); experiment: Cytochrome P450 Family 2 Subfamily C Member 19 (CYP2C19) small molecule antagonists: luciferase reporter qHTS assay (AID 1671197); also: nearly all actives have a fitted effect of over 65% in size; also: potency is read from the fitted curve at half-maximal effect
Chain of Cytochrome P450 2C19 (Homo sapiens) (P33261 whole entry, looked up): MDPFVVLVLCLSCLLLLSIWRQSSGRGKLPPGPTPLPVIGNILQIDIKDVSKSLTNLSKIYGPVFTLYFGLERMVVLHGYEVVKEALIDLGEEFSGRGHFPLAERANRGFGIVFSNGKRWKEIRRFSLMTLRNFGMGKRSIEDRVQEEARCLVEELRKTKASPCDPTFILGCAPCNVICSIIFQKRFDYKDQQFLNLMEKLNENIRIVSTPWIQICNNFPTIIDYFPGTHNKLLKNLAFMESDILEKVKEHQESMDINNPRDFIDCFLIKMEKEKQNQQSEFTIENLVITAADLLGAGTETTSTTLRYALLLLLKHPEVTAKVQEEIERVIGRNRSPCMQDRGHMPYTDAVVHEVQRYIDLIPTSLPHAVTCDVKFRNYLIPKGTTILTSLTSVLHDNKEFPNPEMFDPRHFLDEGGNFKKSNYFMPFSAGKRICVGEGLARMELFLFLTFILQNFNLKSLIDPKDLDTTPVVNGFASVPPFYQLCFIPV
Method in brief: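 P450-Glo CYP2C19 screening system; proluciferin substrate; DMSO compound stocks; 10 min RT preincubation; NADPH regeneration, 1 h at 37C; luciferin detection reagent, 20 min RT; luminescence as RLU.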

[6] = biological target: Voltage-gated inwardly rectifying potassium channel KCNH2 (Homo sapiens) (UniProt Q12809); experiment: Human Ether-a-go-go-Related Gene (hERG) channel small molecule antagonists: fluorescence cell-based qHTS assay (AID 1671200); also: nearly all actives have a fitted effect of over 50% in size; also: potency is read from the fitted curve at half-maximal effect
Chain of Voltage-gated inwardly rectifying potassium channel KCNH2 (Homo sapiens) (Q12809 whole entry, looked up): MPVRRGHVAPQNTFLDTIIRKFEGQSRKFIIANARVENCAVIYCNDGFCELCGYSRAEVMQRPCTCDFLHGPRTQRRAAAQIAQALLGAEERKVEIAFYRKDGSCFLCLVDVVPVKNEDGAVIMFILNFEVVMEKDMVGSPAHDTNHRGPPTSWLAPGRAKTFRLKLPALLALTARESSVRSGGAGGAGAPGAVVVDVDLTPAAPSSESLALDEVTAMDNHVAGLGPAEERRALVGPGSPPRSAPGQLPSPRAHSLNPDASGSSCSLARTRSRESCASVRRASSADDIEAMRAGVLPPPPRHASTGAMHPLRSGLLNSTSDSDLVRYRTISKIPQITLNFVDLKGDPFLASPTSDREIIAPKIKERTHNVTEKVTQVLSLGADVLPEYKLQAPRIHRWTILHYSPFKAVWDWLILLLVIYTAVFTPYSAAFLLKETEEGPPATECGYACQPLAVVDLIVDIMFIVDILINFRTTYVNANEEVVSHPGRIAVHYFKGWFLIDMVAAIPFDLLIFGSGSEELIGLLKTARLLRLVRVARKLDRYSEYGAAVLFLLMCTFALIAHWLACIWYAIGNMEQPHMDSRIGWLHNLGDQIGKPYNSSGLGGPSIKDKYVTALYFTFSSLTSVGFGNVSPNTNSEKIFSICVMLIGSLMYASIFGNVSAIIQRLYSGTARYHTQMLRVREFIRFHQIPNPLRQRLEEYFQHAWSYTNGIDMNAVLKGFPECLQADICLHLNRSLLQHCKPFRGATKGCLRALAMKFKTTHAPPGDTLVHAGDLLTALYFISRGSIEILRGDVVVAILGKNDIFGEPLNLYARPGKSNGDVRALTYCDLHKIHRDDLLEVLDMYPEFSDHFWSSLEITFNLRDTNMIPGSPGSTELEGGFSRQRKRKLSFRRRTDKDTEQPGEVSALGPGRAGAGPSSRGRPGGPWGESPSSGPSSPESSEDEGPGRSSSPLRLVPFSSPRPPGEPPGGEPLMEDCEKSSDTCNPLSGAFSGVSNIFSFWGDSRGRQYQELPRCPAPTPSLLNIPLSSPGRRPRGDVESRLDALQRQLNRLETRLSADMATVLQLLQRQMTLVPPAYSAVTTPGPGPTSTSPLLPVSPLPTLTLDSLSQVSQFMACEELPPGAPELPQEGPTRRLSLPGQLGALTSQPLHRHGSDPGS
Method in brief: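 Kinetic two-minute fluorescence traces, sampled at 1 s, were collected following thallium stimulus of U2OS cells (1000 per well) that had been cultured overnight at 37 C and loaded with FluxOR II.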

[7] = biological target: Cytochrome P450 3A4 (Homo sapiens) (UniProt P08684); experiment: Cytochrome P450 Family 3 Subfamily A Member 4 (CYP3A4) small molecule antagonists: luciferase reporter qHTS assay (AID 1671201); also: nearly all actives have a fitted effect of over 50% in size; also: potency is read from the fitted curve at half-maximal effect
Chain of Cytochrome P450 3A4 (Homo sapiens) (P08684 whole entry, looked up): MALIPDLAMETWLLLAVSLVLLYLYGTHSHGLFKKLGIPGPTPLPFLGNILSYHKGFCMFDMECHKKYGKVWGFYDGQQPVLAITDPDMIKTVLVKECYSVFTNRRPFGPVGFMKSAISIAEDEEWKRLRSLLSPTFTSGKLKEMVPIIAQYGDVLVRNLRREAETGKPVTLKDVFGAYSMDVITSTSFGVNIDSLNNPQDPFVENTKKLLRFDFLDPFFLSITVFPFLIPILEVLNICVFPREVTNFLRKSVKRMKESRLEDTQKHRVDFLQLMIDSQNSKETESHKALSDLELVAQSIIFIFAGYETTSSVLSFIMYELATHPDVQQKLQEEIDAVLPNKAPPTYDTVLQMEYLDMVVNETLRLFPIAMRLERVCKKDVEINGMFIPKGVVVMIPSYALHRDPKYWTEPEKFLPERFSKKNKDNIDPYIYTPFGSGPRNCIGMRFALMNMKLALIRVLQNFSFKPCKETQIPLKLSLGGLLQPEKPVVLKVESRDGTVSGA
Method in brief: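 Proluciferin-to-luciferin conversion by CYP3A4, NADPH-regenerated, 1 h RT; luminescence read as RLU. Ketoconazole as control.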

[8] = Caspase-3/7 induction in CHO-K1 cells by small molecules, qHTS cell viability counter screen (AID 1346979); also: nearly all actives have a fitted effect of over 35% in size; also: potency is read from the fitted curve at half-maximal effect
Method in brief: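 CellTiter-Fluor viability check, qHTS format: wild-type CHO-K1, 16hr compound treatment, 1hr reagent incubation, fluorescence read.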

[9] = Caspase-3/7 induction in CHO-K1 cells by small molecules, qHTS assay (AID 1346980); also: nearly all actives have a fitted effect of over 15% in size
Method in brief: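 Wild-type CHO-K1 cells exposed to compounds for 17hr at 37 C, 5% CO2. Caspase-3/7 activity then measured by Caspase-Glo 3/7 luminescence after 30min at room temperature.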

[10] = biological target: Cytochrome P450 2D6 (Homo sapiens) (UniProt P10635); experiment: Cytochrome P450 Family 2 Subfamily D Member 6 (CYP2D6) small molecule antagonists: luciferase reporter qHTS assay (AID 1671196); also: nearly all actives have a fitted effect of over 50% in size; also: potency is read from the fitted curve at half-maximal effect
Chain of Cytochrome P450 2D6 (Homo sapiens) (P10635 whole entry, looked up): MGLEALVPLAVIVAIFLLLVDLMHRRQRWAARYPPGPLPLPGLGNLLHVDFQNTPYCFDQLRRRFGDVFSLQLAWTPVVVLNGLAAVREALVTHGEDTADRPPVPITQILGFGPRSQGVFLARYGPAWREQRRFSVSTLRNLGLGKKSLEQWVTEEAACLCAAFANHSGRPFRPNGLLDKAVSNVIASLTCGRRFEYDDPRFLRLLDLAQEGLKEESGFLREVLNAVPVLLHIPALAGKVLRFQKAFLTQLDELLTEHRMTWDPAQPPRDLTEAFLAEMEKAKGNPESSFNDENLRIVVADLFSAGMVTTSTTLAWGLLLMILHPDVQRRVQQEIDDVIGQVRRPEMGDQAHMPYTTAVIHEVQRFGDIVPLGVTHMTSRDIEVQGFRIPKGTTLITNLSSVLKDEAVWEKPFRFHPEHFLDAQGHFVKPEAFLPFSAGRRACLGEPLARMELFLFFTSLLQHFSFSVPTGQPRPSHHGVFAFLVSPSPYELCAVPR
Method in brief: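 CYP2D6 enzyme–substrate mix was held with compound for 10 min at room temperature, then NADPH regeneration solution was added and the reaction ran 1 h at room temperature. Luciferin product was detected by luminescence after 20 min with detection reagent.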

[11] = biological target: Cytochrome P450 2C9 (Homo sapiens) (UniProt P11712); experiment: Cytochrome P450 Family 2 Subfamily C Member 9 (CYP2C9) small molecule antagonists: luciferase reporter qHTS assay (AID 1671198); also: nearly all actives have a fitted effect of over 50% in size; also: potency is read from the fitted curve at half-maximal effect
Chain of Cytochrome P450 2C9 (Homo sapiens) (P11712 whole entry, looked up): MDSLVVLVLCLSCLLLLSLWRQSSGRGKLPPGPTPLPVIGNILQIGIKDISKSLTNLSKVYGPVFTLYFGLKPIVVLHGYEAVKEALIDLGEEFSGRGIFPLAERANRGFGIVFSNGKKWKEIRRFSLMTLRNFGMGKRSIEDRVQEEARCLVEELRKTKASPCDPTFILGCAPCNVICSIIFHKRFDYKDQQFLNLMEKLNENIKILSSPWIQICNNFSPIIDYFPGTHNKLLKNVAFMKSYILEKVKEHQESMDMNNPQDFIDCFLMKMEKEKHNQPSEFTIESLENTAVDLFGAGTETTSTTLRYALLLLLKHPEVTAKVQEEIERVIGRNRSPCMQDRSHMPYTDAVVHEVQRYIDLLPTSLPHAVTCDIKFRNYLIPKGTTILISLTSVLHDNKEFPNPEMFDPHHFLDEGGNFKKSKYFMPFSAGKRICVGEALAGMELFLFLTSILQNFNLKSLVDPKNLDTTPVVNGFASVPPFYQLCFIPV
Method in brief: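 P450-Glo proluciferin substrate with CYP2C9 enzyme; 10 min RT preincubation, then NADPH regeneration 1 h at 37C; luciferin detection reagent 20 min RT, luminescence in relative luminescence units.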

[12] = biological target: Cytochrome P450 1A2 (Homo sapiens) (UniProt P05177); experiment: Cytochrome P450 Family 1 Subfamily A Member 2 (CYP1A2) small molecule antagonists: luciferase reporter qHTS assay (AID 1671199); also: nearly all actives have a fitted effect of over 50% in size; also: potency is read from the fitted curve at half-maximal effect
Chain of Cytochrome P450 1A2 (Homo sapiens) (P05177 whole entry, looked up): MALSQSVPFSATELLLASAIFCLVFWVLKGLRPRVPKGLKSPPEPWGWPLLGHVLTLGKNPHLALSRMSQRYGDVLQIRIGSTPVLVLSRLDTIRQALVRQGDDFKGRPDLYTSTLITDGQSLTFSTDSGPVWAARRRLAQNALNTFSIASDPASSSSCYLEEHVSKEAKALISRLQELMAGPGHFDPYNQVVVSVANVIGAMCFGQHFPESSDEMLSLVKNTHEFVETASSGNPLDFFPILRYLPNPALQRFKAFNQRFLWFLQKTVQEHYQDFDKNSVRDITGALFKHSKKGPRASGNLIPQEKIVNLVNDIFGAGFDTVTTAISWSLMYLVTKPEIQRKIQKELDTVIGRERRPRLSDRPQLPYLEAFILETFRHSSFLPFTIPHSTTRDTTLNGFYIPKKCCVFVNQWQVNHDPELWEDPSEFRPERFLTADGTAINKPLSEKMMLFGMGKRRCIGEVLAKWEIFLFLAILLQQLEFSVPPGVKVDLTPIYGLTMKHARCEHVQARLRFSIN
Method in brief: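 Human CYP1A2 activity measured with a P450-Glo proluciferin substrate; compounds in DMSO preincubated 10 min at room temperature with enzyme-substrate mix, then NADPH regeneration system added for 1 h. Luciferin detection reagent, 20 min, luminescence read.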

[13] = biological target: Nuclear receptor subfamily 1 group I member 2 (Rattus norvegicus) (UniProt Q9R1A7); experiment: Rat pregnane X receptor (rPXR) activation by small molecules, qHTS assay (AID 1346983); settings: rPXR luciferase reporter cells, One-Glo luminescence, 24 h; stronger effect = higher value; also: nearly all actives have a fitted effect of over 20% in size
Chain of Nuclear receptor subfamily 1 group I member 2 (Rattus norvegicus) (Q9R1A7 whole entry, looked up): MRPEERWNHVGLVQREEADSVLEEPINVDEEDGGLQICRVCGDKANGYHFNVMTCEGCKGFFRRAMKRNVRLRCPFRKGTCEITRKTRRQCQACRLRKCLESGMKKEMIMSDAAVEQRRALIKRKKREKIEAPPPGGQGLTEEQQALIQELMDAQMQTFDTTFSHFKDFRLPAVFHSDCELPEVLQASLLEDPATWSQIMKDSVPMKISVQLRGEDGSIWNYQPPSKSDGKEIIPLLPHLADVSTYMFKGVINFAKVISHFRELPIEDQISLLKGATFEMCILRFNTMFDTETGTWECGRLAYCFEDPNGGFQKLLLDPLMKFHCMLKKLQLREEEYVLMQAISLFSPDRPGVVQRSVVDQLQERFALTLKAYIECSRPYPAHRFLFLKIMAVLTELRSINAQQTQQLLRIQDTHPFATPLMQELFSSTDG
Method in brief: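 Cell-based rPXR activation assay: rPXR cells, 2,000 per well, rested 5hr at 37 C, then exposed to compounds in DMSO for 24 hr at 37 C. Luciferase activity read by One-Glo luminescence after 30 min at room temperature.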

[14] = biological target: Nuclear receptor subfamily 1 group I member 2 (Homo sapiens) (UniProt O75469); experiment: CYP3A4 induction through human pregnane X receptor (PXR) by small molecules, qHTS assay (AID 1346984); also: nearly all actives have a fitted effect of over 40% in size; also: potency is read from the fitted curve at half-maximal effect
Method in brief: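 DPX-2 cells (HepG2 co-transfected with PXR and CYP3A4 promoter-luciferase) treated with compounds 24 h at 37C; luciferin-IPA CYP3A4 substrate 3uM final added for 3 h, then One-Glo; luminescence read. qHTS format.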

[15] = biological target: Nuclear receptor subfamily 1 group I member 2 (Homo sapiens) (UniProt O75469); experiment: Human pregnane X receptor (PXR) activation by small molecules, qHTS assay (AID 1346985); also: nearly all actives have a fitted effect of over 40% in size; also: potency is read from the fitted curve at half-maximal effect
Method in brief: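 DPX-2 cells (HepG2 co-transfected with a PXR response element and a CYP3A4-promoter luciferase construct) were seeded at 2,000 per well, rested 5 hr at 37C, then exposed to DMSO-dissolved compounds for 24 hr. Activation was read as luciferase luminescence.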

Row | SMILES | Potency [1] | Potency [2] | Potency [3] | Potency [4] | Potency [5] | Potency [6] | Potency [7] | Potency [8] | Potency [9] | Potency [10] | Potency [11] | Potency [12] | max activation [13] | Potency [14] | Potency [15]
1 | Sc1nc2ccccc2s1 | inactive | inactive | inactive | 54.5 µM (active) | 7.96 µM (active) | inactive | inactive |  |  |  |  |  |  |  | 
2 | CC(C)=CCNc1ncnc2c1ncn2[C@@H]1O[C@H](CO)[C@@H](O)[C@H]1O | 13.3 µM (active) |  |  | 9.44 µM (active) | inactive | inactive | inactive | 11.9 µM (active) | inactive | inactive | inactive | inactive |  |  | 
3 | CC1(C)[C@@H](O)CC[C@]2(C)[C@H]3C(=O)C=C4[C@@H]5C[C@@](C)(C(=O)O)CC[C@]5(C)CC[C@@]4(C)[C@]3(C)CC[C@@H]12 | inactive |  |  | inactive | inactive |  | inactive |  | inactive | inactive | inactive | inactive | 1.62% (inactive) | inactive | inactive
4 | Cc1ccc(C(C)C)cc2c(C)ccc1-2 |  | inactive | inactive | 10.6 µM (active) |  | inactive |  | inactive | inactive | inactive |  |  |  | inactive | 22.4 µM (active)
5 | O=C1c2ccccc2C(=O)N1SC1CCCCC1 |  | inactive | inactive | inactive | 25.2 µM (active) and 39.9 µM (active) |  | inactive | 54.4 µM (active) and 43.3 µM (active) | inactive |  | 3.99 µM (active) and 7.1 µM (active) | 35.5 µM (active) and 35.6 µM (active) |  |  | 
6 | CC1(C)CC(O)CC(C)(C)N1 |  | inactive | inactive | 55.5 µM (active) | inactive | inactive | inactive | inactive | inactive | inactive | inactive |  |  |  | 
7 | [Cu+] |  | inactive | inactive | inactive | 2.24 µM (active) | inactive | 39.9 µM (active) | inactive | inactive |  |  | 39.9 µM (active) |  |  | 
8 | CCC(COC(=O)CCS)(COC(=O)CCS)COC(=O)CCS |  | inactive | inactive | 21.7 µM (active) | 5.64 µM (active) |  | 3.56 µM (active) | inactive | inactive | inactive | 28.3 µM (active) |  |  |  | 
9 | CCCNCCC |  | inactive | inactive | inactive | inactive | inactive | inactive | inactive | inactive |  | inactive | inactive |  |  | 
10 | CCCCOC(=O)CO |  | inactive | inactive | inactive | inactive | inactive | inactive | inactive | inactive | inactive | inactive |  |  |  | 
11 | Cc1ccc(C(=O)O)cc1 |  | inactive | inactive | inactive | inactive | inactive | inactive | inactive | inactive | inactive | inactive | inactive |  |  | 
12 | Oc1ccccc1O |  | inactive | inactive | 22 µM (active) and inactive | 80.6 µM (active) and inactive | inactive | inactive | 27.6 µM (active) and 21.7 µM (active) | inactive | inactive | inactive | inactive |  |  | 
13 | CN1CCC[C@@H]1CCO[C@](C)(c1ccccc1)c1ccc(Cl)cc1 | 21.1 µM (active) |  |  |  |  |  |  | 26.6 µM (active) | inactive |  |  |  | 6.7% (inactive) |  | 
14 | Cc1ccc(O)c(N)c1 |  | inactive | inactive | 48.6 µM (active) | 35.6 µM (active) | inactive | 15.9 µM (active) | 61.2 µM (active) | inactive | 35.6 µM (active) | 15.9 µM (active) | 40 µM (active) |  |  | 
15 | O=C(c1ccc(O)c(O)c1)c1ccc(O)cc1O | 50.1 µM (active) |  |  | 54.4 µM (active) | 17.8 µM (active) | inactive | 5.63 µM (active) | 54.4 µM (active) | inactive | 3.55 µM (active) | inactive | 31.7 µM (active) |  |  | 
16 | OCCN1CCN(CCCN2c3ccccc3Sc3ccc(C(F)(F)F)cc32)CC1 | 33.5 µM (active) |  |  | inactive |  | 3.38 µM (active) |  | 29.8 µM (active) |  |  |  |  |  |  | 
17 | CCCCN(CCCC)CC(O)c1cc(Cl)cc2c1-c1ccc(Cl)cc1/C2=C/c1ccc(Cl)cc1 (stereo not drawn) | 29.8 µM (active) |  |  |  | 17.4 µM (active) | 2.68 µM (active) |  | 26.6 µM (active) |  | 0.49 µM (active) |  | 16.2 µM (active) |  | 10 µM (active) | 11.2 µM (active)
18 | COc1cc(S(=O)(=O)O)c(C)cc1N=Nc1c(O)ccc2cc(S(=O)(=O)O)ccc12 |  | inactive | 19.3 µM (active) | inactive | 79.6 µM (active) | inactive | inactive | 15.4 µM (active) | inactive | 35.6 µM (active) | 39.9 µM (active) | 35.6 µM (active) |  |  | 
19 | COC(=O)c1ccccc1C |  | inactive | inactive | inactive | inactive | inactive | inactive | inactive | inactive |  |  | inactive |  |  | 
